{
  "source": "PubChem BioAssay AID1508635",
  "about": "(National Center for Advancing Translational Sciences (NCATS), 2021)",
  "note": "Inconclusive results are not listed. A call without a number means that no potency is given here. The source made the active and inactive calls. The call rests on the fitted dose curve; in most records, active means well fitted inhibition curve with a large enough effect; inconclusive means small, poorly fitted or top-dose-only effect; inactive means no such curve, though single readings can be large or run the other way. Numbered stars: 1 amine (or outer) side, 2 acyl side, 3 side chain; on linkers, the order of the positions; unused ones are H or OH. Bridge positions count the residues as written; N and C are the ends. Square brackets hold non-standard residues; d marks the D form. Peptide text beside a SMILES is read from it. I, II: the chains in the order shown. * marks the point of attachment. ξ: configuration not given here. Actinocin(9to1) = Cc1c2oc3c(C)ccc(C(=O)[*:1])c3nc-2c(C(=O)[*:2])c(N)c1=O; ξNMeV = CNC(C(=O)O)C(C)C; Cbz = O=C(OCc1ccccc1)*; ξV = CC(C)C(N)C(=O)O; Sar = CNCC(=O)O",
  "data": [
    {"tested_on": "zebrafish Abcb4 (ABCB1 homolog)", "test": "qHTS for characterization and localization of zebrafish homologs of the human ABCB1 multidrug transporter: ABCB4 transfected cells", "settings": "CellTiter-Glo viability luminescence, 72 h; series mostly up to 46.1 µM", "from_the_text": "The zebrafish has emerged as a potential model to study the blood-brain barrier (BBB) given its similarities with mammalian systems. However, little information has been available with regard to homologous ATP-binding cassette transporters expressed at the zebrafish BBB. Two transporters that are highly expressed at the human BBB are P-glycoprotein (P-gp, encoded by the ABCB1 gene) and ABCG2 (encoded by the ABCG2 gene). In this study, we focus on characterization of P-gp homologs in the zebrafish, which has two genes that are homologous to human ABCB1 - abcb4 and abcb5. We generated stably-transfected cell lines to determine their substrate specificities. […] Zebrafish abcb4 also colocalized with claudin 5 expression in brain endothelial cells.\nA high-throughput screen was performed as previously described on empty vector transfected cells, P-gp-overexpressing MDR-19 cells and cells transfected with full-length zebrafish abcb4 (ZF Abcb4) or abcb5 (ZF Abcb5). Briefly, cells were plated into 1536-well plates at a density of 500 cells/well in 5 uL media. P-gp substrate compounds (approximately 90) selected from our previous study were then added at varying concentrations using a 1536-head pin tool (Kalypsis, San Diego, CA) and plates were incubated at 37C in 5% CO2 for 72 h. CellTiter-Glo reagent (Promega) was dispensed into the wells, incubated for 5 min and luminescence was read on a ViewLux instrument (Perkin-Elmer).\nCytotoxic compounds were defined as those that yielded a curve class of -1.1, -1.2, -2.1, -2.2, -2.3, or -2.4, a maximum response of >50% and an AC50 of < 10 uM. All compounds from screening analysis were tested in Vector (empty vector control), MDR-19 (P-gp overexpressing), zebrafish abcb4 (ZF Abcb4) and abcb5 (ZF Abcb5) expression cell lines.\n1. Tobie D Lee, Olivia W Lee, Kyle R Brimacombe, Lu Chen, Rajarshi Guha, Sabrina Lusvarghi, Bethilehem G Tebase, Carleen Klumpp-Thomas, Robert W Robey, Suresh V Ambudkar, Min Shen, Michael M Gottesman, Matthew D Hall. A High-Throughput Screen of a Library of Therapeutics Identifies Cytotoxic Substrates of P-glycoprotein. Mol Pharmacol. 2019, Nov;96(5):629-640.", "values": [
      {"smiles": "COCCn1c2c([n+](Cc3cnccn3)c1C)C(=O)c1ccccc1C2=O", "Potency": "inactive"},
      {"smiles": "Cc1cc(Nc2cc(N3CCN(C)CC3)nc(Sc3ccc(NC(=O)C4CC4)cc3)n2)n[nH]1", "Potency": "inactive"},
      {"smiles": "CCc1c(O)cc(O)c(C(=O)c2ccc(OCCN3CCOCC3)c(OC)c2)c1CC(=O)N(CCOC)CCOC", "Potency": "inactive"},
      {"smiles": "CC(C)C[C@@H](C=O)NC(=O)[C@H](CC(C)C)NC(=O)[C@H](CC(C)C)NC(=O)OCc1ccccc1", "note": "(Cbz-Leu-Leu-Leu-aldehyde)", "Potency": "2.96 µM (active)"},
      {"smiles": "O=C(NC1CCNCC1)c1[nH]ncc1NC(=O)c1c(Cl)cccc1Cl", "Potency": "inactive"},
      {"smiles": "C#Cc1cccc(Nc2ncnc3cc(OC)c(OCCCCCCC(=O)NO)cc23)c1", "Potency": "13.2 µM (active)"},
      {"smiles": "CC(=O)O[C@@H]1C[C@H](O)[C@@]23CO[C@@H](O)C1(C)[C@@H]2C[C@@H](O)[C@]1(C)[C@@H]3C(=O)[C@H](OC(C)=O)[C@@]2(C)[C@H](c3ccoc3)C[C@H]3O[C@]321", "Potency": "2.96 µM (active)"},
      {"smiles": "Cc1ccc(C(=O)N(CCCN)C(c2nc3cc(Cl)ccc3c(=O)n2Cc2ccccc2)C(C)C)cc1", "note": "(stereo not given)", "Potency": "20.9 µM (active)"},
      {"smiles": "COc1cc(N2CCC(O)CC2)ccc1Nc1nc(Nc2ccccc2S(=O)(=O)C(C)C)c2[nH]cnc2n1", "Potency": "inactive"},
      {"smiles": "CC[C@@]1([C@@H]2O[C@@H]([C@H]3O[C@@](O)(CO)[C@H](C)C[C@@H]3C)C[C@@H]2C)CC[C@H]([C@]2(C)CC[C@]3(C[C@H](O)[C@@H](C)[C@@H]([C@@H](C)[C@@H](OC)[C@H](C)C(=O)O)O3)O2)O1", "Potency": "1.05 µM (active)"},
      {"smiles": "CCn1c(-c2nonc2N)nc2c(C#CC(C)(C)O)ncc(OC[C@H]3CCCNC3)c21", "Potency": "inactive"},
      {"smiles": "Cc1ccc(C(=O)N(CCCN)[C@@H](c2oc3cc(Cl)ccc3c(=O)c2Cc2ccccc2)C(C)C)cc1", "Potency": "20.9 µM (active)"},
      {"smiles": "COc1ccc(CC2C(=O)NC(C)C(=O)N(C)C3Cc4ccc(cc4)Oc4cc(ccc4OC4OC(CO)C(O)C(O)C4O)CC(C(=O)NC(C)C(=O)NC(C)C(=O)N2C)N(C)C3=O)cc1", "note": "(stereo not given)", "Potency": "inactive"},
      {"smiles": "C[C@@H]1O[C@@H](O[C@H]2[C@@H](OC(=O)[C@]34CCC(C)(C)CC3C3=CCC5[C@@]6(C)C[C@H](O)[C@H](O[C@@H]7O[C@H](CO)[C@@H](O)[C@H](O)[C@H]7O[C@@H]7OC[C@@H](O)[C@H](O)[C@H]7O)[C@@](C)(C(=O)O)C6CC[C@@]5(C)[C@]3(C)CC4)OC[C@H](O)[C@@H]2O)[C@H](O)[C@H](O)[C@H]1O[C@@H]1OC[C@@H](O)[C@H](O)[C@H]1O", "note": "(stereo not given in full)", "activity change, negative = inhibition": "-5.3% [at 8.96 µM] (inactive)"},
      {"smiles": "CC(C)C[C@H](NC(=O)[C@H](CCc1ccccc1)NC(=O)CN1CCOCC1)C(=O)N[C@@H](Cc1ccccc1)C(=O)N[C@@H](CC(C)C)C(=O)[C@@]1(C)CO1", "Potency": "2.35 µM (active)"},
      {"smiles": "Cc1[nH]c2ccccc2c1CCNCc1ccc(/C=C/C(=O)NO)cc1", "Potency": "2.96 µM (active)"},
      {"smiles": "Cc1nc(Nc2n[nH]c3c2CN(C(=O)N[C@H](CN(C)C)c2ccccc2)C3(C)C)c2sccc2n1", "Potency": "inactive"},
      {"smiles": "COc1cc2c(NC3CCN(C(C)C)CC3)nc(N3CCCN(C)CC3)nc2cc1OCCOCCN(C)C", "Potency": "inactive"},
      {"smiles": "CN(C)C1CCN(C(=O)c2ccc(NC(=O)Nc3nc(N4CCOCC4)nc(N4CCOCC4)n3)cc2)CC1", "Potency": "inactive"},
      {"smiles": "CCN1CCN(Cc2ccc(NC(=O)Nc3ccc(Oc4cc(NC)ncn4)cc3)cc2C(F)(F)F)CC1", "Potency": "inactive"},
      {"smiles": "Cc1c2oc3c(C)ccc(C(=O)N[C@@H]4C(=O)NC(C(C)C)C(=O)N5CCC[C@H]5C(=O)N(C)CC(=O)N(C)C(C(C)C)C(=O)O[C@@H]4C)c3nc-2c(C(=O)N[C@@H]2C(=O)NC(C(C)C)C(=O)N3CCC[C@H]3C(=O)N(C)CC(=O)N(C)C(C(C)C)C(=O)O[C@@H]2C)c(N)c1=O", "note": "(stereo not given in full) (I: T[ξV]P[Sar][ξNMeV] / II: T[ξV]P[Sar][ξNMeV]; ester I:1-I:C, II:1-II:C; linker I:N-II:N via Actinocin(9to1))", "Potency": "0.418 µM (active)"},
      {"smiles": "Cc1cc(N)c2ccccc2[n+]1CCCCCCCCCC[n+]1c(C)cc(N)c2ccccc21", "Potency": "inactive"},
      {"smiles": "CCS(=O)(=O)c1cccc(-c2cc(C(=O)NC3CCN(C)CC3)c(C)c3[nH]c4ncc(C)cc4c23)c1", "Potency": "inactive"},
      {"smiles": "CCc1cccc(CC)c1NC(=O)N1Cc2[nH]nc(NC(=O)c3ccc(N4CCN(C)CC4)cc3)c2C1", "Potency": "inactive"},
      {"smiles": "C=C1CO[C@@]2(O[C@H]3CC4C5CC=C6C[C@@H](O)C[C@@H](O[C@@H]7OC[C@H](O)[C@H](O[C@@H]8OC[C@@H](O)[C@H](O)[C@H]8O)[C@H]7O[C@@H]7O[C@@H](C)[C@H](OC(C)=O)[C@@H](OC(C)=O)[C@H]7OC(C)=O)[C@]6(C)C5CC[C@]4(C)[C@@H]3[C@@H]2C)[C@@H](O)[C@H]1OC1OC(C)C(O)C(O)C1O", "note": "(stereo not given in full)", "activity change, negative = inhibition": "4.44% [at 8.96 µM] (inactive)"},
      {"smiles": "CO[C@H]1/C=C/C=C/C=C/C[C@H](OC(=O)[C@@H](C)NC(=O)C2CCCCC2)[C@H](C)[C@@H](O)/C(C)=C/CCc2cc(O)cc(c2)NC(=O)C1", "Potency": "inactive"},
      {"smiles": "COc1cc2c(NC3CCN(C(C)C)CC3)nc(N3CCCN(C)CC3)nc2cc1OCCCN1CCCC1", "Potency": "inactive"},
      {"smiles": "C#CCN(Cc1cc2c(=O)n(C)c(CN3CCN(C)CC3)nc2cc1Cl)c1ccc(C(=O)NCc2cccnc2)cc1", "Potency": "inactive"},
      {"smiles": "CC(=O)C1(O)Cc2c(O)c3c(c(O)c2C(OC2CC(N)C(O)C(C)O2)C1)C(=O)c1c(O)cccc1C3=O", "note": "(stereo not given)", "Potency": "0.526 µM (active)"},
      {"smiles": "CN(C)c1ccc(C(=C2C=CC(=[N+](C)C)C=C2)c2ccc(N(C)C)cc2)cc1", "Potency": "13.2 µM (active)"},
      {"smiles": "CC1(C)CC(NC(=O)C(=O)Nc2ccc(Br)cc2)CC(C)(C)N1", "Potency": "inactive"},
      {"smiles": "CC(C)CC(=O)Nc1n[nH]c2c1CN(C(=O)C1CCN(C)CC1)C2(C)C", "Potency": "inactive"},
      {"smiles": "CCN(CC)Cc1ccc(C(=O)N(CCc2ccccc2OC)[C@@H]2CCNC2)cc1", "Potency": "inactive"},
      {"smiles": "CCC(C)C(=O)OC1CC(O)C23C4OCC5(C(O)CC2C1(C)C(O)O4)C3C(=O)C(O)C1(C)C(O)(c2ccoc2)CC2OC251", "note": "(stereo not given)", "Potency": "inactive"},
      {"smiles": "Cc1ccc(-c2ncn(-c3ccc(Nc4nccc(-c5cccc(N6CCOCC6)c5)n4)cc3)n2)cn1", "Potency": "4.18 µM (active)"},
      {"smiles": "CC(C)C[C@H](NC(=O)[C@@H](NC(=O)c1cccc(-c2ccccc2)n1)[C@@H](C)O)B(O)O", "Potency": "0.662 µM (active)"},
      {"smiles": "CC1(C)CC[C@]2(C(=O)OC3OC(CO)C(O)C(O)C3O)CC[C@]3(C)C(=CCC4[C@@]5(C)CC[C@H](OC6OC(C(=O)O)C(O)C(O)C6O)C(CO)(CO)C5CC[C@]43C)[C@@H]2C1", "note": "(stereo not given in full)", "Potency": "inactive"},
      {"smiles": "CC(NCc1ccc2c(c1)nc(NC(=O)c1ccc(-c3cn[nH]c3)s1)n2CC(C)(C)O)C(C)(C)C", "note": "(stereo not given)", "Potency": "6.62 µM (active)"},
      {"smiles": "C[C@@]12O[C@@H](C[C@]1(O)CO)n1c3ccccc3c3c4c(c5c6ccccc6n2c5c31)CNC4=O", "Potency": "5.26 µM (active)"},
      {"smiles": "COc1cc2ncn(-c3cc(OCc4ccccc4C(F)(F)F)c(C(N)=O)s3)c2cc1OC", "Potency": "19.1 µM (active)"}
    ]}
  ]
}
